# Results from article PMC11062922 (Nature Chemical Biology, 2023).
# Read-outs that look alike come from different tables or passages of the source.
# How the values were obtained:
# Design in all cases: species or system human, MV4-11 + K-562 + COLO205 + SK-N-BE2 + OVCAR-8
# [1] = system: PAK4; details: compound concentrations:0.3nM, 1nM, 3nM, 10nM, 30nM, 100nM, 300nM, 1000nM,R2:0.97831665287894598,slope:1.2194506521172099,EC50 Standard Error, by the legend:Standard error of the EC50 estimation as provided by the drc package.
# [2] = system: PKN3; details: compound concentrations:0.3nM, 1nM, 3nM, 10nM, 30nM, 100nM, 300nM, 1000nM,R2:0.90981556238152395,slope:1.4029304179145099,EC50 Standard Error, by the legend:Standard error of the EC50 estimation as provided by the drc package.
# [3] = system: NQO1; details: read-out: apparent Kd, n = 1
# [4] = system: NTRK1; details: read-out: apparent Kd, n = 1
# [5] = system: PRKCI; details: read-out: apparent Kd, n = 1
# [6] = system: MAPK11; details: read-out: apparent Kd, n = 1
# [7] = system: CAMK2D; details: read-out: apparent Kd, compound concentrations: 100 nM and 1000 nM (sheet 'Samples'), n = 1
# [8] = system: CSNK1G3; details: read-out: apparent Kd, compound concentrations: 100 nM and 1000 nM (sheet 'Samples'), n = 1
# [9] = system: FYN; details: read-out: apparent Kd, compound concentrations: 100 nM and 1000 nM (sheet 'Samples'), n = 1
# [10] = system: PIM1; details: read-out: apparent Kd, n = 1
# [11] = system: MAPK1; details: read-out: apparent Kd, compound concentrations: 100 nM and 1000 nM (sheet 'Samples'), n = 1
# [12] = system: ACAD8; details: read-out: apparent Kd, n = 1
# [13] = system: IRAK1; details: read-out: apparent Kd; compound concentrations:100 nM and 1000 nM (sheet 'Samples'); n = 1
# [14] = system: TAOK1; details: read-out: apparent Kd, n = 1
# [15] = system: CAMK4; details: read-out: apparent Kd, n = 1
# [16] = system: MERTK; details: read-out: apparent Kd, compound concentrations: 100 nM and 1000 nM (sheet 'Samples'), n = 1
# [17] = system: ERN1; details: read-out: apparent Kd, n = 1
# [18] = system: EGFR; details: read-out: apparent Kd; compound concentrations: 100 nM and 1000 nM (sheet 'Samples'), CATDS: 4.6801095990659902E-2; n = 1
# [19] = compound concentrations:100 nM and 1000 nM (sheet 'Samples')
# 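Throughout, for EC50: competition pulldown with Kinobeads ε in cell lysates, inhibitor preincubated 45 min at 4 °C, bound kinases quantified by LC–MS/MS against DMSO control.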
# 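Throughout, for Kd: competition pulldown with Kinobeads ε in cell lysates, inhibitor preincubated 45 min at 4 °C, bound kinases quantified by LC–MS/MS against DMSO control.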
smiles,measurement,setting,value
CCn1c(-c2nonc2N)nc2c(C#CC(C)(C)O)nc(OCCNC)cc21.Cl [GSK949675A],EC50,[1],0.316 µM
same,Kd,[1]; read-out: apparent Kd,0.218 µM
same,EC50,[2],0.0898 µM
same,Kd,[2]; read-out: apparent Kd,0.0898 µM
CNCc1ccc(-c2cc(-c3nc(-c4ccc(S(=O)(=O)C(C)C)cc4)cnc3N)on2)cc1 [VE-822],potency estimated from few doses,[3]; [19],1.09 µM
Cl.Cl.NC(CNC(=O)c1cc(Br)c(-c2ccnc3[nH]ccc23)s1)c1ccccc1.NC(CNC(=O)c1cc(Br)c(-c2ccnc3[nH]ccc23)s1)c1ccccc1 (centres unmarked) [GSK1322949A],potency estimated from few doses,"[4]; compound concentrations: 100 nM and 1000 nM (sheet 'Samples'), CATDS: 2.41440168152992E-2",2.14 µM
same,potency estimated from few doses,"[5]; compound concentrations: 100 nM and 1000 nM (sheet 'Samples'), CATDS: 2.43099453780894E-2",2.1 µM
Cc1ccccc1-n1ncc(C(=O)c2ccccc2)c1N [RO1151248-000],potency estimated from few doses,"[6]; compound concentrations: 100 nM and 1000 nM (sheet 'Samples'), CATDS: 3.0870042087065699E-2",0.552 µM
CCN(CC)Cc1ccc(Nc2nccc(-c3cnn4ncccc34)n2)cc1 [GW780056X],potency estimated from few doses,[7]; CATDS: 2.8805291945328802E-2,0.472 µM
same,potency estimated from few doses,"[4]; compound concentrations: 100 nM and 1000 nM (sheet 'Samples'), CATDS: 2.09044703121741E-2",1.14 µM
CCn1c(-c2cccnc2O)nc2cnccc21 [SB-736715],potency estimated from few doses,[8]; CATDS: 1.22763705207965E-2,2.06 µM
same,potency estimated from few doses,[9]; CATDS: 1.7018948843541101E-2,1.01 µM
same,potency estimated from few doses,"[6]; compound concentrations: 100 nM and 1000 nM (sheet 'Samples'), CATDS: 1.30714391114645E-2",1.76 µM
same,potency estimated from few doses,"[10]; compound concentrations: 100 nM and 1000 nM (sheet 'Samples'), CATDS: 1.79844140695006E-2",0.909 µM
same,potency estimated from few doses,"[5]; compound concentrations: 100 nM and 1000 nM (sheet 'Samples'), CATDS: 1.2421041550088101E-2",2 µM
O=C(O)C(F)(F)F.O=c1[nH]ccc2nc(N[C@@H]3CCNC3)nc(Nc3ccc4c(c3)S(=O)(=O)CC4)c12 [GSK2181306A],potency estimated from few doses,[8]; CATDS: 9.3335280079581504E-3,1.06 µM
same,potency estimated from few doses,[11]; CATDS: 9.4433771330179501E-3,1.02 µM
COc1ccc(-c2cc3c(N)ncnc3o2)cc1 [GW642138X],potency estimated from few doses,"[12]; compound concentrations: 100 nM and 1000 nM (sheet 'Samples'), CATDS: 9.2281876473195495E-2",2.17 µM
CN(C)CC(O)COc1ccc(Nc2nccc(-c3cnn4nc(N5CCOCC5)ccc34)n2)cc1 (centres unmarked) [GW767488X],potency estimated from few doses,[13],0.08 µM
NC(=O)c1cc(-c2ccccc2)cc2c(C3CCNCC3)c[nH]c12 [GSK301362A],potency estimated from few doses,[12]; [19],1.75 µM
same,potency estimated from few doses,[14]; [19],1.5 µM
FC(F)(F)c1ccc(-c2ncn(CCCN3CCOCC3)c2-c2ccncc2)cc1 [SB-217780],potency estimated from few doses,"[12]; compound concentrations: 100 nM and 1000 nM (sheet 'Samples'), CATDS: 0.18065047008749499",2.21 µM
O=C(O)C(F)(F)F.O=C(O)C(F)(F)F.O=c1[nH]ccc2nc(N[C@@H]3CCCNC3)nc(Nc3ccc(S(=O)(=O)N4CCOCC4)cc3)c12.O=c1[nH]ccc2nc(N[C@@H]3CCCNC3)nc(Nc3ccc(S(=O)(=O)N4CCOCC4)cc3)c12 [GSK2177277A],potency estimated from few doses,"[15]; compound concentrations: 100 nM and 1000 nM (sheet 'Samples'), CATDS: 6.74489650552607E-3",1.19 µM
same,potency estimated from few doses,[8]; CATDS: 7.8894585802162295E-3,0.605 µM
same,potency estimated from few doses,[16]; CATDS: 1.1592861489919001E-2,0.181 µM
same,potency estimated from few doses,"[14]; compound concentrations: 100 nM and 1000 nM (sheet 'Samples'), CATDS: 1.8448588679872001E-2",0.0619 µM
COc1cc[nH]c1/C=C1\C(=O)Nc2ccc(F)c(C#CC3(O)CCNCC3)c21.Cl [RO0282986-001],potency estimated from few doses,[7]; CATDS: 2.4491980048065101E-2,0.142 µM
same,potency estimated from few doses,"[4]; compound concentrations: 100 nM and 1000 nM (sheet 'Samples'), CATDS: 9.7350807133640294E-3",1.47 µM
c1cnn2ncc(-c3ccnc(Nc4ccc5c(c4)OCCO5)n3)c2c1 [GW806290X],potency estimated from few doses,"[3]; compound concentrations: 100 nM and 1000 nM (sheet 'Samples'), CATDS: 2.4144843754049801E-2",1.04 µM
CC(C)Oc1ccc2c(-c3ccnc(Nc4ccc(N5CCN(C)CC5)cc4)n3)cnn2n1 [GW696155X],potency estimated from few doses,[13],0.769 µM
same,potency estimated from few doses,[14]; [19],1.58 µM
CNc1cc(-c2ccc3c(N)n[nH]c3c2)nc(N)n1 [GSK2224810A],potency estimated from few doses,[3]; [19],1.44 µM
O=C(O)C(F)(F)F.O=c1[nH]ccc2nc(N[C@@H]3CCNC3)nc(Nc3cc(Cl)cc(Cl)c3)c12 [GSK2188764A],potency estimated from few doses,[15]; [19],0.977 µM
CS(=O)(=O)CCn1c(=O)c(Oc2ccc(F)cc2F)cc2cnc(NC3CCOCC3)nc21 [RO5027956-000],potency estimated from few doses,[6]; [19],1.73 µM
Cn1cc(C2=C(c3c(S(C)=O)n(C)c4ccccc34)C(=O)NC2=O)c2ccccc21 (centres unmarked) [RO0317379-000],potency estimated from few doses,[16]; CATDS: 0.152685994301652,0.59 µM
Cl.Cn1c(=O)c(Cc2ccccc2F)cc2cnc(NC3CCOCC3)nc21 [RO3305377-001],potency estimated from few doses,"[15]; compound concentrations: 100 nM and 1000 nM (sheet 'Samples'), CATDS: 1.6194401739627301E-2",2.15 µM
O=C(Nc1n[nH]c2nc(-c3ccccc3O)ccc12)C1CC1 [SB-711880],potency estimated from few doses,[17]; [19],1.7 µM
CCn1c(-c2nonc2N)nc2cncc(C(=O)N3CC[C@H](N)C3)c21.Cl [SB-772077-B],potency estimated from few doses,[10]; [19],0.0308 µM
same,potency estimated from few doses,[5]; [19],0.606 µM
Cc1cc(NC(=O)c2cccc(NC(=O)/C=C/CN(C)C)c2)ccc1Nc1nccc(-c2cccnc2)n1 [JNK-IN-7],potency estimated from few doses,[13],0.111 µM
Nc1nccc(-c2ccc3c(N)n[nH]c3c2)n1 [GSK1034945A],potency estimated from few doses,[5]; [19],1.24 µM
COc1cccc(C2=C(c3c(C)n(C)c4ccccc34)C(=O)NC2=O)c1 [RO3300167-000],potency estimated from few doses,"[17]; compound concentrations: 100 nM and 1000 nM (sheet 'Samples'), CATDS: 7.9309280446682603E-2",1.54 µM
Cc1occc1-c1nc(N)c(OC[C@@H](N)Cc2c[nH]c3ccccc23)cc1-c1cc2c(C)n[nH]c2cn1 [GSK1660450B],potency estimated from few doses,[10]; [19],0.0927 µM
same,potency estimated from few doses,[14]; [19],0.012 µM
Nc1nc(-c2ccc3c(N)n[nH]c3c2)cc(N2CCCC(NC(=O)c3ccccc3)C2)n1 (centres unmarked) [GSK2286775B],potency estimated from few doses,[15]; [19],1.09 µM
same,potency estimated from few doses,[3]; [19],1.37 µM
CCn1c(-c2nonc2N)nc2cncc(Br)c21 [SB-738004],potency estimated from few doses,[5]; [19],0.483 µM
CN[C@H](C#Cc1c(F)ccc2c1/C(=C/c1[nH]ccc1OC)C(=O)N2)CO.Cl [RO0283049-001],potency estimated from few doses,"[4]; compound concentrations: 100 nM and 1000 nM (sheet 'Samples'), CATDS: 2.3877325037377599E-2",0.949 µM
COc1cc[nH]c1/C=C1\C(=O)Nc2ccc([N+](=O)[O-])c(N3CC[C@@H](O)C3)c21 [RO0504985-000],potency estimated from few doses,"[4]; compound concentrations: 100 nM and 1000 nM (sheet 'Samples'), CATDS: 3.6845933962960403E-2",0.886 µM
CCC(CC)(CC)n1cnc2c(N)ncnc21 [SKF-97620],potency estimated from few doses,[8]; CATDS: 2.4754449130961701E-2,1.82 µM
same,potency estimated from few doses,[11]; CATDS: 2.7105315036477701E-2,1.35 µM
COc1cc[nH]c1/C=C1\C(=O)Nc2ccc(F)c(C#C[C@@H](O)[C@@H](N)[C@@H](C)O)c21 [RO0283120-000],potency estimated from few doses,[4]; [19],1.43 µM
Cl.Cl.Cl.c1ccc(Oc2ccc(Nc3ccnc4cc(-c5ccc(CN6CCNCC6)o5)ccc34)cc2)nc1.c1ccc(Oc2ccc(Nc3ccnc4cc(-c5ccc(CN6CCNCC6)o5)ccc34)cc2)nc1 [GW567142A],potency estimated from few doses,"[12]; compound concentrations: 100 nM and 1000 nM (sheet 'Samples'), CATDS: 1.7028042656885199E-2",2.04 µM
same,potency estimated from few doses,[18],0.143 µM
same,potency estimated from few doses,[9]; CATDS: 5.8978422577379903E-2,0.0931 µM
same,potency estimated from few doses,"[3]; compound concentrations: 100 nM and 1000 nM (sheet 'Samples'), CATDS: 1.8216900253795E-2",1.58 µM
